Assay [1] in a line: reducers of endogenous Her2 protein level, primary screen, SKBR3 breast tumor cells, AlphaScreen, ATP viability (AID 461;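 active means Her2 level under about 52% in both replicate screens, with viability over 70% of control, limit read from the data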;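 on Her2 level: lower value means less Her2 protein in the cells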;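 on viability: percent of carrier control wells set as 100% viability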). Conditions: 18-24 h, measured here: SKBR3 viability, ATP luminescence, at 10 µM. In general terms: In Alpha technology, singlet oxygen from a donor bead excites a nearby acceptor bead.
The target of assay [2] is Receptor tyrosine-protein kinase erbB-2 (Homo sapiens) (UniProt P04626). The description is as above. Conditions: 18-24 h, at 10 µM, stronger effect = lower value.
Receptor tyrosine-protein kinase erbB-2 (Homo sapiens), sequence (P04626 whole entry, looked up): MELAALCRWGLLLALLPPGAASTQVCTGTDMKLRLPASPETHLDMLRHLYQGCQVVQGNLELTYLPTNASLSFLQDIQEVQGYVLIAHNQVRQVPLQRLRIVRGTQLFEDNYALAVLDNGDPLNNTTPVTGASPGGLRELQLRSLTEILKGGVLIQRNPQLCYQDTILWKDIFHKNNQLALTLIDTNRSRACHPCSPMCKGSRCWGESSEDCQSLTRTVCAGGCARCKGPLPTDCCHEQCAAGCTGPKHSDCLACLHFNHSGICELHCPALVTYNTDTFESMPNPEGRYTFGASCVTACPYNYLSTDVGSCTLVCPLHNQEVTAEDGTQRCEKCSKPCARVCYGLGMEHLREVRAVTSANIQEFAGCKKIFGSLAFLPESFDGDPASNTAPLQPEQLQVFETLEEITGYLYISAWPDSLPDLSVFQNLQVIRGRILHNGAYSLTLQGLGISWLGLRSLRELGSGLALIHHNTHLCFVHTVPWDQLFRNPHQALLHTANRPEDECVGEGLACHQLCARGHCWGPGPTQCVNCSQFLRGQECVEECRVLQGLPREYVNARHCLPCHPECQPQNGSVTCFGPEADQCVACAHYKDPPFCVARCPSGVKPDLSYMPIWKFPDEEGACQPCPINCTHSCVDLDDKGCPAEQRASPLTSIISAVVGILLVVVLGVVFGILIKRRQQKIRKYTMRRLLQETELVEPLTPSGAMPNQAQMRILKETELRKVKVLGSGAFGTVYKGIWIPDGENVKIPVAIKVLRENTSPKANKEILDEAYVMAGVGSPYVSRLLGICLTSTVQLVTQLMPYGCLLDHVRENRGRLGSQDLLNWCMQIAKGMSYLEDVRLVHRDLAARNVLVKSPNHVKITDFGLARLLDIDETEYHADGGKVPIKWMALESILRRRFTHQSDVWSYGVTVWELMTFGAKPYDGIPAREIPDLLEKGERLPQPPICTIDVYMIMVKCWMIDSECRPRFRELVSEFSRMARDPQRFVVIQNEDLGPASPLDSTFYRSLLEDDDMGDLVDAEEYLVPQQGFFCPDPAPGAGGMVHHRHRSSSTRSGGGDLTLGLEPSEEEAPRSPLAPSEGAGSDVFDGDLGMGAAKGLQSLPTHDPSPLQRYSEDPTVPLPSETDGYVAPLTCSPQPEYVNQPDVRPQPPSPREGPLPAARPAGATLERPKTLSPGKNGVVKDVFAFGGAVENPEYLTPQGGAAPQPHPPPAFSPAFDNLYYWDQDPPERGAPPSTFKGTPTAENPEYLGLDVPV
Assay [3] can be described thus: SK-BR-3 cell growth inhibitors, pilot screen, 24 h, human (AID 572;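 active means viability at or below 10% of carrier control in both of two separate runs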;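 further: compound exposure lasted between 18 and 24 h rather than exactly 24 h; 100% = carrier-treated control wells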). The conditions noted are these: SK-BR-3 viability, CellTiter-Glo luminescence, at 10 µM, stronger effect = lower value.
The nature of assay [4]: HUVEC growth inhibition – cell-based, human, primary screen (AID 575;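 active means viability at or below 30% in both replicate assays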;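 further: 100% = median of untreated cell wells with 0.1% DMSO on each plate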). The conditions noted are these: HUVEC proliferation, CellTiter-Glo luminescence, 72 h; at 10 µM; stronger effect = lower value. On the technique in general: ATP-based viability assays read luminescence as a measure of living cells.
Assay [5] can be described thus: growth inhibitors of H69AR lung tumor, primary screen, human, duplicate replicates (AID 580;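 active means viability at or under a set limit in both replicates, limit being median viability minus 3 SD, cut at about 48% in these data, passing the limit was not always enough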;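 further: 100% = mean luminescence of untreated wells and 0% = no signal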). The conditions noted are these: H69AR lung tumor cells viability, ATP luminescence, 72 h; at 10 µM; stronger effect = lower value.
Assay [6] in a line: reversal of MRP1-mediated doxorubicin resistance, pilot screen, H69AR cells, doxorubicin co-treatment (AID 601;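 active means viability loss from added drug above about 55%, and viability with drug at most 40%, in both replicates, limit read from the data, passing the limit was not always enough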). The conditions noted are these: CellTiter-Glo, 72 h, at 10 µM; for differential viability (reversal): stronger effect = higher value.
Assay [7] can be described thus: 384-well plate pilot, post-Golgi transport modulator project, inhibition of yeast transport mutant growth (AID 636; in the data active means inhibition above about 31%). Conditions: absorbance 615 nm, about 18 h, stronger effect = higher value.
A short description of assay [8]: growth suppression of yeast trafficking mutant, preliminary HTS, modulators of trafficking downstream of Golgi apparatus project, 1536-format plate, OD 615 nm (AID 637; in the data active means inhibition above about 30%). Conditions: yeast transport mutant growth, absorbance 615 nm, 18 h; stronger effect = higher value.
The nature of assay [9]: OD615 S. cerevisiae growth inhibition, permissive medium, pilot counter-assay, permissive growth control for S. cerevisiae lifespan shortening project (AID 705). The conditions noted are these: OD615, 24 h, at 10 µM, stronger effect = higher value.
The nature of assay [10]: Restrictive medium S. cerevisiae growth inhibition, OD615, pilot screen of yeast lifespan reduction project, restrictive growth control (AID 706;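 active means growth inhibition above a set limit, 3 SD over mean compound inhibition, in both replicates, cut at about 43% in these data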;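 further: modified DeaD lifespan yeast strain shifted to restrictive glucose medium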). The conditions noted are these: OD615, 48 h, at 10 µM, stronger effect = higher value.
Assay [11] in a line: viability gain of MRP-1-high H69AR cells under doxorubicin, pilot screen, MRP-1 activator project, CellTiter-Glo, duplicate (AID 807;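 active means viability increase at or above a cutoff of the median across tested compounds plus 3 SD, cut at about 8.5% in these data, passing the limit was not always enough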;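 further: compound pretreatment 18-22 h then 72 h combined with doxorubicin; 0% = doxorubicin alone and 100% = vehicle without doxorubicin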). Conditions: H69AR viability with doxorubicin, CellTiter-Glo luminescence; at 10 µM; stronger effect = higher value.
A short description of assay [12]: growth suppression of beta-catenin knockout HCT116, pilot screen, human colon tumor cells (AID 823;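 active means cell viability at or below a set limit in both duplicate runs, the limit being the all-compound median minus 4 SD, cut at about 23% in these data, passing the limit was not always enough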;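 further: 0% = wells killed by 20 µM Hyamine and 100% = untreated DMSO cell wells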). The conditions noted are these: CellTiter-Glo, 60 h, at 10 µM, stronger effect = lower value.
The nature of assay [13]: growth suppression of PTEN-deleted HCT116, pilot screen, cell-based, HCT116 clonal line, CellTiter-Glo (AID 824;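 active means viability at or below 27.92% in each of two runs, the all-compound median minus 4 SD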;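 further: 0% = 20 µM Hyamine control and 100% = vehicle cell control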). The conditions noted are these: 60 h, at 10 µM, stronger effect = lower value.
Assay [14] is described as follows: inhibitors of the yeast RAM network, pilot screen, dse1pr::URA3 reporter, 5-FOA selection (AID 869;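 active means inhibition over a set limit, the all-compound mean plus 3 SD, in both replicate runs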;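 further: 0% = DMSO wells with no growth and 100% = 10 µM 1-NA-PP1 with full growth; RAM network block rescues cells from 5-FOA so hits raise OD615 growth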). Conditions: S. cerevisiae dse1pr::URA3 5-FOA growth, OD615, 2 d; at 10 µM; stronger effect = higher value; strain carries analog-sensitive mutant Cbk1 kinase.
The nature of assay [15]: RAM signaling pathway blockade in yeast – S. cerevisiae, Pdr1DBD-CYC8 efflux-inhibited sensitized strain, primary screen (AID 1298;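 active means RAM network inhibition above 8.4% in each of two replicates, 3 SD over the compound average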;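 further: 0% = DMSO untreated cells without growth and 100% = 10 µM 1-NA-PP1 full growth; higher means more yeast growth rescued from 5-FOA killing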). Conditions: S. cerevisiae cbk1-as DSE1-URA3 strain, 5-FOA growth OD615, 2 d; at 50 µM; stronger effect = higher value.
Where [16] appears, read: H69AR cells + 2 uM doxorubicin, measured here: viability with 2 uM doxorubicin, stronger effect = lower value.
[17] abbreviates: H69AR cells, compound alone cytotoxicity.

Molecules are shown by their SMILES. Records with an inconclusive call do not appear. The source made the active and inactive calls.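 How the source made its calls, unless noted: active means growth inhibition above 25% in both replicates, a cutoff set 3 SD above the mean; inconclusive means above 25% in only one replicate; inactive means the rest.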

`CCCS(=O)(=O)N1CCN(C(=O)c2cccnc2)CC1`: the viability was 97% in assay [1]; 97% (inactive) in [3]; 93.1% (inactive) in assay [4]; 106% (inactive) in [5]; 101% in [6] (setting [16]); 106% in [6] (setting [17]). The viability in assay [12] was 101% (inactive); in [13] it was 95.2% (inactive). Further, the Her2 level in [2] was 98.5% (inactive). Moreover, the differential viability (reversal) in assay [6] (H69AR cells + 2 uM doxorubicin) was 5.65% (inactive). Further, the inhibition in assay [7] was -0.26% (inactive); in assay [8], -3.77% (inactive); in assay [14], -0.345% (inactive). Also, the growth inhibition in assay [9] is -8.47% (inactive); in assay [10], -15.8% (inactive). In addition, the viability increase in [11] is 1.08% (inactive). In addition, in assay [15], the RAM network inhibition was 0.42% (inactive).
On to `O=C(CSc1nc(-c2ccco2)cc(C(F)(F)F)n1)NCCCn1ccnc1`, for which the viability was 94% in [1]; 94% (inactive) in assay [3]; 64.9% (inactive) in assay [4]; 94.7% (inactive) in assay [5]; 98.9% in assay [6] (setting [16]); 94.7% in assay [6] (setting [17]). In addition, the viability is 98.6% (inactive) in [12] and 96.3% (inactive) in assay [13]. Also, the Her2 level in assay [2] was 93% (inactive). Also, in assay [6] (H69AR cells + 2 uM doxorubicin), the differential viability (reversal) is -4.19% (inactive). Further, the values for the inhibition in assay [7], in assay [8] and in assay [14] were -2.53% (inactive), -2.3% (inactive) and 1.44% (inactive), respectively. Also, the growth inhibition is -8.51% (inactive) in [9] and -15.7% (inactive) in assay [10]. In addition, the viability increase in assay [11] is -0.15% (inactive). Moreover, the RAM network inhibition in assay [15] was 9.1% (inactive).
As for `COCCN(CCOC)c1ncnc2c1cnn2-c1ccccc1`, the viability was 112% in assay [1]; 112% (inactive) in assay [3]; 88.4% (inactive) in assay [4]; 86.6% (inactive) in assay [5]; 93.5% in [6] (setting [16]); 86.6% in assay [6] (setting [17]). Moreover, the viability in assay [12] was 107% (inactive); in assay [13] it was 98.5% (inactive). In addition, the Her2 level in [2] was 99% (inactive). Besides, the differential viability (reversal) in assay [6] (H69AR cells + 2 uM doxorubicin) was -6.92% (inactive). In addition, the inhibition in [7] is -4.8% (inactive); in assay [8] it was 4.33% (inactive); in assay [14], 0.505% (inactive). For the same compound, the growth inhibition in assay [9] was -5.8% (inactive); in [10], 1.92% (inactive). Also, in assay [11], the viability increase is 1.43% (inactive). Besides, the RAM network inhibition in assay [15] is 3.39% (inactive).
As to `CCOc1ccc2nc(N3CCC(C(=O)N4CCN(C5CCCCC5)CC4)CC3)sc2c1`, the viability in assay [1] is 83%; in assay [3], 83% (inactive); in assay [4], 98.6% (inactive); in assay [5], 95.7% (inactive); in [6] (setting [16]), 87.2%; in [6] (setting [17]), 95.7%. For the same compound, the viability in assay [12] was 55.6% (inactive); in assay [13], 70.3% (inactive). Besides, the Her2 level in [2] was 83.5% (inactive). In addition, in assay [6] (H69AR cells + 2 uM doxorubicin), the differential viability (reversal) was 8.46% (inactive). Further, the values for the inhibition in assay [7], in assay [8] and in assay [14] were -1.33% (inactive), -4.1% (inactive) and 1.22% (inactive), respectively. The growth inhibition is -0.545% (inactive) in [9] and 8.85% (inactive) in assay [10]. Further, the viability increase in assay [11] is -3.43% (inactive). For the same compound, the RAM network inhibition in [15] was 0.6% (inactive).
On to `O=C(NCc1ccc(F)cc1)c1cc2ccccn2n1`, for which the viability is 84% in [1]; 84% (inactive) in assay [3]; 99% (inactive) in [4]; 98.2% (inactive) in assay [5]; 80.6% in assay [6] (setting [16]); 98.2% in assay [6] (setting [17]). Also, the viability was 99% (inactive) in assay [12] and 89.8% (inactive) in assay [13]. In assay [2], the Her2 level is 98.5% (inactive). In assay [6] (H69AR cells + 2 uM doxorubicin), the differential viability (reversal) is 17.5% (inactive). Besides, the inhibition in assay [7] is -2.95% (inactive); in assay [8], 4.5% (inactive); in assay [14], 0.47% (inactive). The growth inhibition in assay [9] was 1.54% (inactive); in [10], 3.24% (inactive). Besides, the viability increase in [11] is -0.54% (inactive). Also, in [15], the RAM network inhibition was 1.1% (inactive).
With `O=C(Nc1c(C(=O)NCc2ccco2)cnn1-c1ccccc1)c1ccc(F)cc1`, the viability was 95.5% in assay [1]; 95.5% (inactive) in [3]; 91.9% (inactive) in assay [4]; 96.9% (inactive) in assay [5]; 92.6% in [6] (setting [16]); 96.9% in assay [6] (setting [17]). Besides, the viability is 101% (inactive) in [12] and 96.8% (inactive) in assay [13]. Besides, in assay [2], the Her2 level is 116% (inactive). Further, the differential viability (reversal) in assay [6] (H69AR cells + 2 uM doxorubicin) is 4.25% (inactive). Moreover, the values for the inhibition in [7], in [8] and in assay [14] were -0.26% (inactive), -6% (inactive) and -0.12% (inactive), respectively. Moreover, the growth inhibition in assay [9] is -0.04% (inactive); in [10] it was 13.1% (inactive). For the same compound, in assay [11], the viability increase is -5.34% (inactive). Moreover, in [15], the RAM network inhibition is 0.53% (inactive).
In the case of `COc1cccc(NC(=O)C2CCCN(S(=O)(=O)c3cccc4cccnc34)C2)c1` (stereo not drawn), the viability in assay [1] is 106%; in assay [3], 106% (inactive); in [4], 77.8% (inactive); in [5], 82.7% (inactive); in [6] (setting [16]), 89.3%; in assay [6] (setting [17]) it was 82.7%. Moreover, the results for the viability in [12] and in assay [13] were 72.4% (inactive) and 70.6% (inactive), respectively. The Her2 level in assay [2] was 102% (inactive). Besides, the differential viability (reversal) in assay [6] (H69AR cells + 2 uM doxorubicin) is -6.64% (inactive). Further, the inhibition is -5.73% (inactive) in [7], -5.5% (inactive) in assay [8] and 1.77% (inactive) in [14]. Further, the growth inhibition is -12.6% (inactive) in assay [9] and -6.68% (inactive) in assay [10]. The viability increase in [11] is -1.5% (inactive). Besides, the RAM network inhibition in assay [15] was 3.85% (inactive).
Consider `Cc1ccc(SCC(=O)NCCN2C(=O)CSC2=O)c(C)c1`, for which the viability in assay [1] was 99.5%; in [3] it was 99.5% (inactive); in [4], 92.3% (inactive); in [5], 87.7% (inactive); in assay [6] (setting [16]), 89.5%; in assay [6] (setting [17]), 87.7%. The viability in [12] is 111% (inactive). Besides, the Her2 level in assay [2] was 110% (inactive). Moreover, the differential viability (reversal) in [6] (H69AR cells + 2 uM doxorubicin) is -1.79% (inactive). For the same compound, the inhibition was 0.52% (inactive) in assay [7], -0.83% (inactive) in assay [8] and 1.09% (inactive) in [14]. Besides, the growth inhibition in assay [9] is -14.8% (inactive); in assay [10], -3.53% (inactive). The viability increase in assay [11] is -0.38% (inactive). Moreover, the RAM network inhibition in assay [15] is 3.32% (inactive).
With `Cc1[nH]nc2c1C(C1CC=CCC1)C(C#N)=C(N)O2` (stereo not drawn), the viability in [1] was 102%; in [3], 102% (inactive); in assay [4] it was 63.5% (inactive); in [5] it was 96% (inactive); in [6] (setting [16]), 95.1%; in assay [6] (setting [17]), 96%. Also, the viability in assay [12] is 17.6% (active). Moreover, in assay [2], the Her2 level is 80% (inactive). For the same compound, the differential viability (reversal) in [6] (H69AR cells + 2 uM doxorubicin) was 0.85% (inactive). The inhibition in [7] is 0.65% (inactive); in [8], -9.17% (inactive); in [14], 3.08% (inactive). Further, the values for the growth inhibition in assay [9] and in assay [10] were 1.72% (inactive) and 1.64% (inactive), respectively. For the same compound, in [11], the viability increase is -5.29% (inactive). Also, in [15], the RAM network inhibition was -0.5% (inactive).
For `CCn1cc(C(=O)NCC2CCCO2)c(=O)c2cc(S(=O)(=O)N(C)C3CCCCC3)ccc21` (stereo not drawn), the viability in assay [1] was 83.5%; in [3], 83.5% (inactive); in assay [4], 69.5% (inactive); in assay [5], 68.5% (inactive); in assay [6] (setting [16]) it was 80%; in [6] (setting [17]), 68.5%. The viability was 88.9% (inactive) in [12] and 87% (inactive) in assay [13]. Moreover, in assay [2], the Her2 level is 93.5% (inactive). Further, the differential viability (reversal) in [6] (H69AR cells + 2 uM doxorubicin) is -11.5% (inactive). Further, the inhibition was -1.41% (inactive) in [7], 1.5% (inactive) in [8] and 4.23% (inactive) in [14]. Also, the growth inhibition in assay [9] is -2.38% (inactive); in assay [10], -2.37% (inactive). In assay [11], the viability increase is -5.22% (inactive). Also, the RAM network inhibition in assay [15] is -0.83% (inactive).

One may read the viability as a read-out of living cells in per cent, often relative to untreated cells. As a reminder, the inhibition is the change of the read-out against control, counted positive when it falls.
